# Compounds without any hit were thinned out: in the full panel of roughly 83,000, 20% have a hit.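 Testing used 96-well plates and a 48-hour single-concentration exposure. Example: -40 means 40% of the starting cells died.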 Unmarked numbers belong to inactive results. Activity calls are given as the source filed them. The calls were made as follows: active = growth percent below 10; inactive = the rest.
# Key:
# Test in all cases: NCI-60 one-dose screen, 48 h (100 = growth as untreated, 0 = no growth, -100 = all killed)
# Conditions in all cases: 10 µM unless noted
# [1] = tested on: T-47D breast
# [2] = tested on: BT-549 breast
# [3] = tested on: MDA-MB-435 melanoma
# [4] = tested on: SW-620 colon
# [5] = tested on: MCF7 breast
# [6] = tested on: HCT-116 colon
# [7] = tested on: HCC-2998 colon
# [8] = tested on: KM12 colon
SMILES,growth [1],growth [2],growth [3],growth [4],growth [5],growth [6],growth [7],growth [8]
COc1ccccc1Cn1cc(C#N)c(N)c1C(=O)c1ccc(Br)cc1,74.1%,103%,94.4%,100%,91.5%,93.9%,103%,96.5%
CC1(C)CC[C@]23CC[C@]4(C)[C@H](CC[C@@H]5[C@@]6(C)CC[C@H](NCO)C(C)(C)[C@@H]6CC[C@]54C)[C@H]2[C@H]1OC3,44.2%,98.5%,38.8%,-73.5% (active),1.96% (active),-9.59% (active),-24% (active),-0.242% (active)
O=C(CCCCCCN1CC(=O)N2[C@@H](c3cccs3)c3[nH]c4ccccc4c3C[C@H]2C1=O)NO,42.7%,104%,80.8%,82.7%,52.1%,60.5%,101%,81.8%
O=C1C(SCc2ccccc2)=C(Cl)CN1c1ccc(Cl)cc1,50.4%,109%,100%,101%,25.7%,89.7%,95.9%,99.1%
CS(=O)(=O)c1ccc(/C(=N/N=C(N)N)c2ccc(F)cc2)cc1,94.4%,98%,11.4%,59.9%,15.1%,33.7%,90.3%,58.2%
O=C(N/N=C\c1ccc(F)cc1)c1ccc2nc(-c3ccc(Br)cc3)[nH]c2c1,75.6%,73.5%,40.7%,2.87% (active),9.41% (active),-21% (active),31.3%,16%
O=c1[nH][nH]c(-c2ccc(F)cc2)c1-c1nc2ccccc2s1,87.7%,98.8%,104%,105%,81.2%,93.2%,107%,105%
COc1cc(OC)cc(-c2cc(-c3c[nH]c4ccccc34)nc(-c3c[nH]c4ccccc34)c2C#N)c1,98.3%,104%,99.4%,103%,90.7%,101%,113%,98.7%
C#C[C@]1(O)CC[C@H]2[C@@H]3CC=C4c5sc(Nc6cccc(F)c6)nc5CC[C@]4(C)[C@H]3CC[C@@]21C,29.9%,19.4%,29.9%,8.9% (active),0.863% (active),2.09% (active),42%,13.7%
C#CCN(C)CCCOc1ccc(NC(=O)CCCCCCCCC(=O)NO)cc1Cl,72.6%,92.5%,74.2%,63.1%,31.9%,39.2%,71.8%,83.4%
COc1cc(/C=N\NC(=O)c2ccc3nc(-c4ccc(Br)cc4)[nH]c3c2)cc(OC)c1OC,9.41% (active),38%,52.5%,79.1%,6.5% (active),18%,73.1%,47.1%
COc1ccc(-c2c3c(cn2Cc2cccc(OC)c2)-c2oncc2CCC3)cc1,75.7%,105%,98.1%,96.4%,96.9%,96.9%,111%,83.1%
NC(=S)n1c(=O)n(-c2cccc(C(F)(F)F)c2)c(=O)c2cc(-c3ccc(F)cc3F)ccc21,-12.9% (active),-7.8% (active),2.32% (active),15%,1.71% (active),3.05% (active),20.1%,6.48% (active)
Cc1ccc(S(=O)(=O)NCCCNc2nccc(-c3[nH]c(-c4ccccc4)nc3-c3ccc(F)c(O)c3)n2)cc1,71.1%,93.1%,17.6%,115%,73.5%,69.6%,127%,83.9%
O=[N+]([O-])c1ccc(NC(=S)NNC(=S)Nc2ccc(F)cc2)cc1,74.1%,97.1%,91%,91.5%,82%,83.7%,85.5%,80.4%
